The structures appear in SMILES notation. Inconclusive results are not listed. The source made the active and inactive calls. The calls were made as follows: active = hit-call score of the fitted dose curve at least 0.9, where 1 is the maximum; inconclusive = response in the unintended direction; inactive = score below 0.9.

A word on the AC50: it is the midpoint of the concentration-response curve, whichever way the signal moves.

The target in this assay is human Protein Tyrosine Phosphatase Non-receptor Type 6 (PTPN6), PTPN6 (gene 5777) (UniProt P29350). Nature of the assay: NVS_ENZ_hPTPN6: NovaScreen (NVS) Enzymatic Assay for human Protein Tyrosine Phosphatase Non-receptor Type 6 (PTPN6) (AID 2283210). The method, then: NVS_ENZ_hPTPN6 is a biochemical, single-readout assay that uses extracted gene-proteins from SF9 in a cell-free assay. Measurements were taken 1.33 hours after chemical dosing in a 384-well plate.NVS_ENZ_hPTPN6 is one of one assay component(s) measured or calculated from the NVS_ENZ_hPTPN6 assay. It is designed to make measurements of enzyme activity, a form of enzyme reporter, as detected with fluorescence intensity signals by Fluorescence and electrophoretic mobility shift technology.Data from the assay component NVS_ENZ_hPTPN6 was analyzed into 1 assay endpoint. This assay endpoint, NVS_ENZ_hPTPN6, was analyzed in the positive analysis fitting direction relative to DMSO as the negative control and baseline of activity. Using a type of enzyme reporter, loss-of-signal activity can be used to understand changes in the enzymatic activity as they relate to the gene PTPN6. Furthermore, this assay endpoint can be referred to as a primary readout, because this assay has produced multiple assay endpoints where this one serves a enzymatic activity function. To generalize the intended target to other relatable targets, this assay endpoint is annotated to the phosphatase intended target family, where the subfamily is non-receptor tyrosine phosphatase.
Sequence of human Protein Tyrosine Phosphatase Non-receptor Type 6 (PTPN6), PTPN6 (gene 5777) (P29350 whole entry, looked up): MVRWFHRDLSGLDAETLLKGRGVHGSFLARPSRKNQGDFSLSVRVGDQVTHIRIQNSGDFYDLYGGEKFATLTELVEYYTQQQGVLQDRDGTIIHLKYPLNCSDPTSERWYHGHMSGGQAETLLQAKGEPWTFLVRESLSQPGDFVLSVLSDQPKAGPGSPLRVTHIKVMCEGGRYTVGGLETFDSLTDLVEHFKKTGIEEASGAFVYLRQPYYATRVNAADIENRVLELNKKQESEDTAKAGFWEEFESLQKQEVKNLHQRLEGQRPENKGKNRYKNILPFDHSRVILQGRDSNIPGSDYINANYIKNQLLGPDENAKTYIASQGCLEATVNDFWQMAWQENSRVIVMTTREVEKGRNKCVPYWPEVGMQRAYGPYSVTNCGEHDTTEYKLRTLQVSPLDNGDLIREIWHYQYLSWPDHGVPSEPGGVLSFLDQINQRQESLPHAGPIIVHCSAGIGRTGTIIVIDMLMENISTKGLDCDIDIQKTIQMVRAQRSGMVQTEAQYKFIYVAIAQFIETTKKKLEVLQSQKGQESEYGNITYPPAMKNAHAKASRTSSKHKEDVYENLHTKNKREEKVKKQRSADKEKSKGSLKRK
Binding assays used specific radioligands (tritiated, iodinated) with non-radioactive competitive displacement ligands in agonist or antagonist protocols (as indicated) and various reference compounds and inhibitors to titrate specific binding to receptors and transporters. Most enzyme assays (CYPs, kinases, phosphatases, proteases, HDACs) used recombinant protein and specific substrates (fluorescence mostly, some colorimetric and radioactive) and inhibitors, followed by a biochemical separation of substrate and product. All assays for the biochemical HTS were initially run in duplicate at a single concentration (10 uM for CYP450 assays and 25 uM for all others). […] Each assay was run with positive and negative controls, and concurrent controls on every plate. The follow-up (secondary) screen tested active chemical-pairs in concentration series, as well as a few additional assays not tested in the primary screen, some selected negative inactives, and several cases re-run in the concentration series for confirmatory purposes.
On to `OCCOCCOCCO`, for which the call was inactive.
Still for that read-out and setting: under `C=CN1CCCC1=O` stands “inactive”; under `OC[C@H]1O[C@@H]2O[C@H]3[C@H](O)[C@@H](O)[C@@H](O[C@H]4[C@H](O)[C@@H](O)[C@@H](O[C@H]5[C@H](O)[C@@H](O)[C@@H](O[C@H]6[C@H](O)[C@@H](O)[C@@H](O[C@H]7[C@H](O)[C@@H](O)[C@@H](O[C@H]1[C@H](O)[C@H]2O)O[C@@H]7CO)O[C@@H]6CO)O[C@@H]5CO)O[C@@H]4CO)O[C@@H]3CO`, “inactive”.
On the same count and under the same terms, under `NNC(=O)c1ccncc1` stands “inactive”.
As to `C[C@]12C=CC(=O)C=C1CC[C@H]1[C@@H]3C[C@@H](O)[C@](O)(C(=O)CO)[C@@]3(C)C[C@H](O)[C@@]12F`, the call was inactive.
Same read-out and setting: under `c1ccc2ncccc2c1` stands “inactive”; under `O=C(O)[C@H](O)[C@@H](O)C(=O)O`, “inactive”.
Same read-out and setting: under `O=S1(=O)CCCO1` stands “inactive”.
Same read-out and setting: under `CC1(C)C(=O)N(Cl)C(=O)N1Cl` stands “inactive”; under `COS(C)(=O)=O`, “inactive”.
`CNC(C)=O`: the result was inactive.
In the case of `NC(=O)NN=Cc1ccc([N+](=O)[O-])o1`, the concentration at half-maximal activity (AC50) is 10.9 µM (active).
Regarding `NC(=O)N1c2ccccc2C=Cc2ccccc21`, the call was inactive.
For `O=C(O)c1cccc(C(=O)O)c1`, the result was inactive.

For the origin of these results see PubChem BioAssay (EPA / NIEHS).
